# Source: PubChem (National Center for Advancing Translational Sciences (NCATS))
# Sampled rows, rich in hits. Any-hit rate of the full collection: about 9%.
# G9a block: G9a (human) methyltransferase inhibition | 350,000 compounds, 8.8% hits | AID 504332 | G9a H3K9 monomethylation, AlphaScreen, 2 h | Potency, µM (series often up to 102 µM), without a hit: at the highest dose activity, negative = inhibition, usual class: inhibitors; note: % is set by controls: 0 for no effect and ±100 for the full control effect; nearly all actives have a fitted effect of over 75% in size
#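 G9a (20 nM) was preincubated 15 min with compound, then reacted 2 h at room temperature with 500 nM biotin-H3K9 peptide and 20 µM SAM. Monomethyl-H3K9 detected by AlphaScreen using anti-H3K9me1 antibody.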
# JMJD2A Tudor inh: blocks the human JMJD2A Tudor domain; O75164; AlphaScreen JMJD2A-Tudor / H3K4me3 peptide binding; Potency, µM (doses to about 114 µM), inactives show top-dose activity change, negative = inhibition, usual class: inhibitors; 390,000 compounds, 4.4% hits; note: % is set by controls: 0 for no effect and ±100 for the full control effect; nearly all actives have a fitted effect of over 50% in size
# BAZ2B block: blocks human BAZ2B. Q9UIF8. AlphaScreen BAZ2B-H3K14Ac peptide displacement. Potency, µM (highest dose often 114 µM), inactives show top-dose activity change, negative = inhibition, hits mostly inhibitors. 360,000 compounds, 4.4% hits. AID 504333; note: % is set by controls: 0 for no effect and ±100 for the full control effect; nearly all actives have a fitted effect of over 60% in size
#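 Protein-peptide AlphaScreen: BAZ2B 50 nM, b-H3K14Ac 50 nM, 1x PBS pH 7.4 + 0.01% Tween-20. Preincubation 30 min RT; cpd 30 min RT (top 110 uM); beads 20 min RT, light-protected.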
# HP1b chromo inh: blocks HP1-beta chromodomain binding to methylated histone tails; P83916; AlphaScreen HP1-beta / biotin-H3K9me3 peptide binding; Potency, µM (series often up to 114 µM), without a hit: top-dose activity change, negative = inhibition, actives largely listed as inhibitors; 390,000 compounds, 0.56% hits; AID 540317; note: nearly all actives have a fitted effect of over 70% in size
# Target sequence (P83916 whole entry, looked up): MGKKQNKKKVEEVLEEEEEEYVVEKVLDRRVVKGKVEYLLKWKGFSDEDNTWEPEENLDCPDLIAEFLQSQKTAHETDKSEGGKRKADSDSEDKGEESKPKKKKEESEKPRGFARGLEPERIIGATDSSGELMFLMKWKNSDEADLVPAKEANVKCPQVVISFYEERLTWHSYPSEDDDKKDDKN
#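 Compound inhibition of the preformed complex between 50 nM HP1-beta and 50 nM biotinylated H3K9me3 peptide was read by AlphaScreen. Buffer was PBS pH 7.4 with 0.01% Tween-20. Incubations ran 30 min at room temperature, with 10 ug/mL donor/acceptor beads.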
# ALOX12 inh: ALOX12 (human) lipoxygenase inhibition; P18054; purified 12hLO, xylenol orange hydroperoxide absorbance; Potency, µM (doses to about 108 µM), for inactives: at the highest dose activity change, negative = inhibition, most hits filed as inhibitors; 580,000 compounds, 1.1% hits; note: % is set by controls: 0 for no effect and ±100 for the full control effect
#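 Purified human 12hLO (150 nM final) in 25 mM Hepes, 0.01% Triton X-100, pH 7.0 was preincubated 15 min at room temperature with compound. Then 40 uM arachidonic acid was added, 30 min. Hydroperoxide was read by Fe-XO absorbance ratio 573/405 nm.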
# PLK1 PBD inh: PLK1 (human) polo-box domain binding inhibition. P53350. Plk1 PBD binding of FITC phosphopeptide, fluorescence polarization. Potency, µM, inactives show max response, negative = inhibition, hits mostly inhibitors. 360,000 compounds, 2.8% hits; note: series mostly up to about 57 µM; % is set by controls: 0 for no effect and ±100 for the full control effect; nearly all actives have a fitted effect of over 65% in size
# Target sequence (P53350 whole entry, looked up, the tested form may be a part): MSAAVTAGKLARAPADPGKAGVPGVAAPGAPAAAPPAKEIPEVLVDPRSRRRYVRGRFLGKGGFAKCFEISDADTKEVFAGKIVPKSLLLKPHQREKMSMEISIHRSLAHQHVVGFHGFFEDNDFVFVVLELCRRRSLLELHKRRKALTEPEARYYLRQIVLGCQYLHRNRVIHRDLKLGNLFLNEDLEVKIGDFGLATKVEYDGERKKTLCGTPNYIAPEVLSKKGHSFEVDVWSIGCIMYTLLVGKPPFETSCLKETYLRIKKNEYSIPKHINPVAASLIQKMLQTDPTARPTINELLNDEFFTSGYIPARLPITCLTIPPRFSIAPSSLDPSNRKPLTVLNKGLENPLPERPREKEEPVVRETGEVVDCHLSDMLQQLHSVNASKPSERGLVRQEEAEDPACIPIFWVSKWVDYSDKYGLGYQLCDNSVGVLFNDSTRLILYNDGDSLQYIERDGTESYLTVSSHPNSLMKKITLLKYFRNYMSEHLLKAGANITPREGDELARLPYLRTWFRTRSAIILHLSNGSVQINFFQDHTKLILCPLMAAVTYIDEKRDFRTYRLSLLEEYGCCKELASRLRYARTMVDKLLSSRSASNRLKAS
# TbPYK inh: confirmation of Trypanosoma brucei pyruvate kinase inhibitors; 890 compounds, 67% hits; recombinant TbPYK, Kinase-Glo ATP luminescence; shares compounds with PLK1 PBD inh; Potency, µM (titrated, usually from 76.9 µM), for inactives: at the highest dose activity change, negative = inhibition, hits mostly inhibitors; note: % is set by controls: 0 for no effect and ±100 for the full control effect; nearly all actives have a fitted effect of over 70% in size
# TbPYK ADP-Glo: inhibits T. brucei pyruvate kinase in orthogonal ADP-Glo assay; recombinant TbPYK, ADP-Glo luminescence, 60 min; Potency, µM (top dose mostly 76.9 µM), for the others: at the top dose activity change, negative = inhibition, most hits filed as inhibitors; 890 compounds, 62% hits; shares compounds with PLK1 PBD inh; AID 720584; note: % is set by controls: 0 for no effect and ±100 for the full control effect; nearly all actives have a fitted effect of over 75% in size
# Active calls of the source: *; ? = inconclusive; . = no result given; ! = repeats disagree; [ ] = dose if it differs, or a comment. Calls come from the whole dose curve; as a rule, active = well fitted curve in the direction sought with a large enough effect; inconclusive = small, poorly fitted or top-dose-only effect, or another doubt; inactive = no such curve, though single readings can be large; an effect the other way counts as inactive or inconclusive. Potency is the fitted concentration of half-maximal effect.
SMILES,G9a block,JMJD2A Tudor inh,BAZ2B block,HP1b chromo inh,ALOX12 inh,PLK1 PBD inh,TbPYK inh,TbPYK ADP-Glo
CCN1C(=C2C(=O)c3ccccc3C2=O)C=Cc2ccccc21,-20.3%,-28.4%,-38.4%,37.6%,?,-1.8%,.,.
Cc1ccc(S(=O)(=O)Nc2ccncc2)c(C)c1N(C)S(=O)(=O)c1ccc(F)cc1,12.0%[59 µM],-5.7%[57.1 µM],-0.8%,28.5%,-25.1%,-0.1%,.,.
CCOC(=O)C1CCN(C(=O)Cn2c(-c3cccs3)cc3cc(Cl)ccc32)CC1,2.8%[59 µM],-2.3%,1.0%,32.8%,2.5%,.,.,.
Cc1cc(O)c(-c2cc(O)c(C)cc2O)cc1O,2µM*,5.01µM*,50.1µM*,1.78µM*,?,4.74µM*,31.6µM*,11.2µM*
CC(C)(C)c1cc(C(c2cccnc2)N2CCN(CCO)CC2)cc(C(C)(C)C)c1O (stereo not drawn),10µM*,31.6µM*,50.1µM*,?,?,1.89µM*,0.316µM*,2.82µM*
O=C1C(=Cc2ccc(Cl)cc2)CCc2ccccc21,.,.,.,.,8.7%,1.6%,25.1µM*,6.7%
Cc1cc(C)c(C)c(SC(C)C(N)=O)c1C (stereo not drawn),.,.,.,.,0.0%,.,.,.
COc1c(Cl)cccc1NC(=O)c1c(NC(=O)Cc2ccccc2)sc2c1CCCC2,.,-9.6%,.,.,.,.,.,.
O=C(CC1N=C2c3ccccc3N=C(SCc3ccc(F)cc3)N2C1=O)NC1CCCCC1 (stereo not drawn),-5.3%[59 µM],-19.7%,-2.6%,57.4%,-8.2%,.,.,.
C[C@H](NC(=O)c1cc2c(cn1)[nH]c1ccccc12)C(=O)O,1.41µM*,44.7µM*,50.1µM*,28.2µM*,?,2.67µM*,5.01µM*,14.1µM*
CCCCCC(=O)Nc1ccc(N2CCN(CC)CC2)c(Cl)c1,10.1%[12.7 µM],-6.3%,-5.1%,52.8%,-36.5%,-2.5%,.,.
COc1ccc2c(c1)C(c1cccs1)=NNC(c1ccncc1)=N2,.,?,?,-7.9%,13.9%,-3.1%,.,.
COc1ccc(C=C2CCc3ccccc3C2=O)cc1,.,.,.,.,-0.5%,4.0%,25.1µM*,12.3%
N#Cc1cc2c(nc1SCC(=O)N1CCCCC1)CCCCC2,2.82µM*,56.2µM*,10.4%,-19.6%,?,26.7µM*,12.6µM*,12.6µM*
COc1ccc(C#Cc2c(-c3ccsc3)oc3ccc(N4CCOCC4)cc23)cc1,.,24.3%,.,89.2%,-12.7%,1.0%,.,.
O=C1c2ccccc2CN1c1ccccc1,-8.7%,-12.4%,9.5%,19.7%,10.2%,-5.6%,.,.
N#C/C(=C/c1ccc(N2CCOCC2)o1)c1ccc(Br)cc1,7.94µM*,56.2µM*,44.7µM*,?,5.62µM*,17.0%,?,35.5µM*
CCCCOC(=O)C1=C(N)N2C(=O)C(C)SC2=C(C(=O)OCC)C1c1ccc(O)c(OC)c1 (stereo not drawn),.,?,-36.8%,12.4%,35.5%,-10.6%,.,.
Cc1ccc(C2=NC(=O)/C(=C/c3cc(O)c(O)c(Br)c3)S2)cc1,2.24µM*,5.01µM*,3.55µM*,3.16µM*,?,?,31.6µM*,?
CN=c1nc(-c2ccccc2)n(-c2ccccc2)s1,1.12µM*!,22.4µM*,8.91µM*,7.08µM*,?,2.99µM*,0.891µM*,1.78µM*
COc1ccc2[nH]c3c4c(ccc3c2c1)C(=O)C=CC4=O,.,?,39.8µM*,?,?,?,5.01µM*,?
c1ccc2sc(SN3CCOCC3)nc2c1,?,39.8µM*,3.0%,?,12.6µM*!,21.2µM*,28.2µM*,35.5µM*
S=C(c1ccc(-c2ccc(Cl)cc2Cl)o1)N1CCCC1,.,50.1µM*,-14.0%,?,?,?,?,?
O=C(C1=COCCO1)N1CCN(S(=O)(=O)c2cccc(F)c2)CC1,-20.4%[12.7 µM],-1.3%,-4.1%,50.8%,-6.6%,9.1%,.,.
COc1ccc(/C=C2/C(=O)ON=C2C)cc1Br,?,-28.8%,-16.8%,14.4%,?,1.89µM*,?,?
SMILES,G9a block,JMJD2A Tudor inh,BAZ2B block,HP1b chromo inh,ALOX12 inh,PLK1 PBD inh,TbPYK inh,TbPYK ADP-Glo
CCOc1ccc(CCNC(=O)c2nnc(Cc3cc(OC)c(OC)c(OC)c3)o2)cc1OCC,-31.7%[59 µM],-13.4%,-11.4%,-11.1%,-0.5%,.,.,.
COc1ccc(C(=O)COC(=O)c2ccc(Cl)nc2)cc1OC,?,-2.8%,9.3%,30.9%,8.5%,-2.6%,.,.
COc1ccc(CCN2CC(C(=O)NCC(c3ccccc3)N(C)C)CC2=O)cc1OC (stereo not drawn),.,-7.6%,.,8.4%,-2.3%,-11.3%,.,.
CCOC(=O)C1(C)CCCN(C(=O)c2ccccc2)C1 (stereo not drawn),.,.,.,.,9.9%,-0.5%,.,.
CC1=C(C(N)=O)C(c2ccccc2[N+](=O)[O-])n2ncnc2N1 (stereo not drawn),28.2µM*,39.8µM*,-0.6%,?,-22.1%,8.44µM*,25.1µM*,?
Cc1ccc2oc(C(=O)N(C)Cc3ccc(C)o3)c(C)c2c1,8.91µM*,?,-16.1%[57.1 µM],-13.7%,?,?,15.8µM*,28.2µM*
N/C(Cc1ccc([N+](=O)[O-])cc1)=N\OC(=O)CC1CCCCC1,?,-8.7%,-22.2%,19.5%,14.4%,-4.1%,.,.
CC(C)c1ccc(-c2nnn(CCC#N)n2)cc1,.,-1.4%,-2.0%,51.1%,-2.5%,-8.3%,.,.
CC1(C)CC(=O)C(C(c2ccco2)C2C(=O)CC(C)(C)CC2=O)C(=O)C1,?,?,-25.4%,51.0%,?,6.7µM*,11.2µM*,?
COc1ccc(O)c(/C=c2/sc3nc4cc(C)c(C)cc4n3c2=O)c1,2.51µM*,?,-8.1%,?,?,10.6µM*,10µM*,11.2µM*
O=C1C(=Cc2ccccc2Cl)CCc2ccccc21,.,.,.,.,?,-17.7%,25.1µM*,9.4%
O=C1c2c(nc(CNc3ccc(F)cc3)n2Cc2ccccc2)NCCN1CCN1CCCCC1,.,.,.,.,46.5%,.,.,.
CC(C)(C)c1ccc(C(=O)N/C(=C\c2ccco2)C(=O)Nc2ccccc2C(=O)O)cc1,?,-35.9%,10.0%,-2.2%,31.6µM*,-18.6%,?,-25.7%
CCOC(=O)Cc1csc(NS(=O)(=O)c2ccc(Br)cc2)n1,-47.4%,-2.8%,-11.2%,31.2%,-13.2%,-0.1%,.,.
O=C(c1ccccn1)N1CCCC1c1nc(C2CCOCC2)no1 (stereo not drawn),.,.,.,.,1.9%,.,.,.
